PRMT1 FP inh: PRMT1 methyltransferase inhibitors, primary screen, biochemical, fluorescence polarization. Protein arginine N-methyltransferase 1 (Homo sapiens), Q99873. recombinant PRMT1, activity-based probe fluorescence polarization. inhibition, % at 2.79 µM. hit rate 1.3% among 370,000;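 active = inhibition above about 21% made by adding two undisclosed values, limit read from the data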
Target sequence (Q99873 whole entry, looked up): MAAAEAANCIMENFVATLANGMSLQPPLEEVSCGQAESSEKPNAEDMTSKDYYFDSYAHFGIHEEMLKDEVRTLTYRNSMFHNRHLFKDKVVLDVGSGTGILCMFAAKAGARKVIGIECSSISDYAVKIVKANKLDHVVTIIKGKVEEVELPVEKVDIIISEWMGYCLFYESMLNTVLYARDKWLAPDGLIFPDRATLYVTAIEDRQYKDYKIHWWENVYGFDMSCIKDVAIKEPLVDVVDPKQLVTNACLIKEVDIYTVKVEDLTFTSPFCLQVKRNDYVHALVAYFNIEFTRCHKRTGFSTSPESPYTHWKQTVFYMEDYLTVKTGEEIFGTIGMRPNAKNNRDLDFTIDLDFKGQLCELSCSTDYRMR
TCR-CD3 inh: inhibitors of human TCR-CD3 interaction, primary screen, biochemical, fluorescence, TAMRA-labeled TCR probe | T-cell receptor (TCR) | inhibition, % at 9.4 µM | hit rate 0.37% among 360,000 | AID 651800, 2012; in the data active = inhibition above about 19%;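 note: recombinant mutant TCR 2C K166C tagged with TAMRA read by polarization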
PME-1 inh: PME-1 inhibitors via competitive probe labeling, primary screen, biochemical, fluorescence polarization, FP-Rh probe, HTS; recombinant PME-1; hit rate 0.53% among 320,000; inhibition, % at 5.9 µM; Protein phosphatase methylesterase 1 (Homo sapiens), Q9Y570;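 active = inhibition above the campaign mean of all compounds plus 3 SD, cut at about 26% in these data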;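 note: competitive labeling of PME-1 active site by serine hydrolase directed probe; inhibitors block probe labeling so polarization falls and inhibition rises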
Target sequence (Q9Y570 whole entry, looked up): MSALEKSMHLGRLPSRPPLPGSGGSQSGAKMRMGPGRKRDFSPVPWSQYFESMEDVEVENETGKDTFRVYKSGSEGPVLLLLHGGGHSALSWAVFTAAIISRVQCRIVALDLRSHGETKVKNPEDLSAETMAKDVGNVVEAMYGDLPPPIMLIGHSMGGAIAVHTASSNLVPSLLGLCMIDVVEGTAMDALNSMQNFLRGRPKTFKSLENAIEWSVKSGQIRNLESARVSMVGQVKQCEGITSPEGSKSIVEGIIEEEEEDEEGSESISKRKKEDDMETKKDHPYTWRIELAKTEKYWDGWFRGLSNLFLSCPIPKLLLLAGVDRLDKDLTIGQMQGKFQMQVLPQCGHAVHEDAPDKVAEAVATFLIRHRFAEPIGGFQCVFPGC
SIAE primary: human SIAE inhibitors, primary screen, biochemical, fluorescence polarization, FP-Rh probe, 1536-well HTS; SIAE FP-Rh probe binding; hit rate 0.69% among 370,000; Sialate O-acetylesterase (Homo sapiens), Q9HAT2; AID 1053197, 2014; inhibition, % at 9.66 µM;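 active = inhibition above a cutoff: mean of compounds within the control limits plus 3 SD of those, cut at about 17% in these data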
Fam108B counter: mouse Fam108B serine hydrolase inhibitors, primary screen, counter-screen for RBBP9 inhibitor project, biochemical, fluorescence polarization; recombinant Fam108B, FP-Rh probe fluorescence polarization; inhibition, % at 9.51 µM; hit rate 0.33% among 300,000;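 active = inhibition above the screen mean inhibition plus 3 SD, computed separately per campaign, cut at about 18% in these data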;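 note: inhibitors lower polarization as less probe binds the enzyme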
PAD4 FP inh: human PAD4 inhibitors, primary screen, biochemical, fluorescence polarization, 1536-well format; Protein-arginine deiminase type-4 (Homo sapiens), Q9UM07; recombinant PAD4, RCA probe fluorescence polarization; inhibition, % at 6.36 µM; hit rate 0.41% among 330,000; AID 485272, 2010;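 active = percent inhibition above a cutoff equal to the mean of all tested compounds plus 3 SD, cut at about 15% in these data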
Of the large screens only hits and unclear results are named; the others gave an inactive call. An excerpt weighted towards active compounds, which were near 2.6% of everything screened.

COC(=O)CNC(=O)C1Nc2ccccc2C2C=CCC12 (stereo not given)	PRMT1 FP inh 37
O=C(CSc1nnc(COc2ccccc2)n1-c1ccccc1)Nc1ccc2c(c1)OCCO2	none (no result: TCR-CD3 inh, PME-1 inh, Fam108B counter, PAD4 FP inh)
COc1ccc(CN2CC(=O)N3[C@H]4c5cc(C)ccc5OC[C@@H]4[C@H](c4ccccc4)[C@]3(C)C2=O)cc1	PRMT1 FP inh 22 (no result: PME-1 inh, Fam108B counter)
CCCC[C@H](C(=O)N(C)c1cccc(OC)c1)[C@@H](O)c1ccc2ccccc2c1	none (no result: TCR-CD3 inh, PME-1 inh, Fam108B counter, PAD4 FP inh)
C[C@@H](O[Si](c1ccccc1)(c1ccccc1)C(C)(C)C)[C@H]1C(=O)N[C@H](Cc2cn(S(=O)(=O)c3ccccc3)c3ccccc23)C(=O)N1C	none (no result: TCR-CD3 inh, PME-1 inh, Fam108B counter, PAD4 FP inh)
O=C(CSc1nccn(-c2ccc(Br)cc2)c1=O)NC1CCCC1	none
COC(=O)[C@]12C[C@H](CC(=O)NCc3cccc4ccccc34)C(=O)N(Cc3cccc4ccccc34)C1=C[C@H](C(C)(C)C)O[C@@H]2C	none (no result: TCR-CD3 inh, PME-1 inh, Fam108B counter, PAD4 FP inh)
Brc1ccc(N=NNc2ccccc2)cc1	PME-1 inh 33
CCn1c(C)c(/C=N/Nc2nc3ccccc3s2)c2ccccc21	PME-1 inh 35
COc1ccc(CNC(=O)c2ccc3c(c2)N(C)C(=O)CS3=O)cc1 (stereo not given)	PRMT1 FP inh 22
O/C=c1\ccc2cccc3nc(C(F)(F)F)nc1c23	PRMT1 FP inh 40
COc1cccc(C2SCC(=O)N2c2ccc(C)cc2)c1OC (stereo not given)	none
Cc1ccc(-n2c3nc(=O)[nH]c(=O)c-3cc3cc([N+](=O)[O-])ccc32)cc1	PME-1 inh 63
COC(=O)Nc1cc(C(=O)c2ccc(Cl)cc2Cl)c[nH]1	PRMT1 FP inh 24
COC(=O)[C@@]1(Cc2ccc(F)cc2)[C@H]2c3cc(C(=O)N(C)C)n(Cc4ccc(C)o4)c3C[C@H]2CN1C(=O)c1ccccc1	PRMT1 FP inh 22 (no result: PME-1 inh, Fam108B counter, PAD4 FP inh)
Cn1cnc([N+](=O)[O-])c1NC(C)(C)C	none
CCC(=O)OC1(C)C(=O)C=C2C=C(C3CC3)OC=C2C1=O (stereo not given)	PRMT1 FP inh 23
S=c1[nH]nc(-c2ccco2)n1/N=C/c1ccc(Cl)cc1Cl	PRMT1 FP inh 22
COc1ccc(N2C(=O)[C@@H]3[C@H](C2=O)[C@H]2c4ccccc4C=CN2[C@@H]3C(=O)Nc2ccccc2)cc1	Fam108B counter 25
O=C(OCCOCCN=C1NS(=O)(=O)c2ccccc21)c1ccccc1Br	PME-1 inh 34
Cc1ccc(N2CCN(C(=S)c3ccc(-c4cccc([N+](=O)[O-])c4)o3)CC2)cc1	PRMT1 FP inh 24
O=S(=O)(O)c1cc(O)c2ccc(Nc3ccccc3)cc2c1	PRMT1 FP inh 28, TCR-CD3 inh 35 (no result: PME-1 inh, Fam108B counter, PAD4 FP inh)
O=C(NC1CCCc2ccccc21)C1CCN(S(=O)(=O)c2ccccc2F)CC1 (stereo not given)	PME-1 inh 58
Cc1ccc(S(=O)(=O)N2CCOCC2)cc1NC(=O)COC(=O)c1cccnc1Cl	PME-1 inh 29
Cc1ccc2cc(C#N)c(SCc3nnc(-c4ccccc4[N+](=O)[O-])o3)nc2c1	PME-1 inh 35
O=C(NC1=NCCS1)c1ccccc1Cl	none
Cc1onc(C(=O)N2CCN(C(c3ccc(Cl)cc3)c3ccc(Cl)cc3)CC2)c1[N+](=O)[O-]	none (no result: TCR-CD3 inh, PME-1 inh, Fam108B counter, PAD4 FP inh)
Cc1cc(/C=C2\SC(=S)NC2=O)c(C)n1C	PRMT1 FP inh 23
N#CCC[C@H]1CC[C@]2(CCCN(C(=O)c3ccco3)C2)O1	none (no result: TCR-CD3 inh, PME-1 inh, Fam108B counter, PAD4 FP inh)
COc1cc([N+](=O)[O-])cc(/C=C2/SC(=S)N(Cc3ccccc3)C2=O)c1O	PRMT1 FP inh 21
O=[N+]([O-])c1c(NCCCO)cc(SCc2ccco2)c2nonc12	PRMT1 FP inh 64
N#CCC(=O)Nc1ccc(C(=O)OCC(=O)Nc2ccccc2Sc2ccccc2)cc1	PME-1 inh 34
CCN(CC)CCCNC(=O)c1csc(Nc2cccc3ccccc23)n1	none
C/C=C/C=C\C(=O)Nc1cccc(C2=NOC3(C2)C[C@@H](C(N)=O)N(C(=O)c2cc([N+](=O)[O-])cc([N+](=O)[O-])c2C)C3)c1 (stereo not given in full)	PRMT1 FP inh 24
COC(=O)c1cnn(-c2ccc(Cl)cc2)c1/C=N/NC(=S)Nc1ccccc1	none (no result: TCR-CD3 inh, PME-1 inh, Fam108B counter, PAD4 FP inh)
CCN(CC(=O)Nc1c(F)cccc1F)C(=O)c1ccc2ccccc2n1	none
O=C(NCCc1c[nH]c2ccccc12)OCc1cn(-c2ccccc2Cl)nn1	none (no result: TCR-CD3 inh, PME-1 inh, Fam108B counter, PAD4 FP inh)
O=C1[C@@H](CCc2ccccc2)[C@@H]2c3cc4ccccc4cc3C=NN2[C@@H]2c3cc4ccccc4cc3C=NN12	none (no result: TCR-CD3 inh, PME-1 inh, Fam108B counter, PAD4 FP inh)
COc1ccc(Cn2ccc3ccc(-c4ccc5ccn(C(=O)C6CCC6)c5c4)cc32)cc1	none (no result: TCR-CD3 inh, PME-1 inh, Fam108B counter, PAD4 FP inh)
O=C(/C(=N/N=C/c1ccc(O)c(O)c1)c1ccccc1)c1ccccc1	PME-1 inh 30, Fam108B counter 22
O=C(O)c1ccc(N2C(=O)CC(N3CCN(c4ccc(Cl)cc4)CC3)C2=O)cc1 (stereo not given)	none
CN(C)c1cc(N/N=C/c2ccccc2C(F)(F)F)nc(N(C)C)n1	none
O=C(C1CCCN1S(=O)(=O)c1ccc(Cl)s1)N1CCN(c2ccccc2)CC1 (stereo not given)	none (no result: TCR-CD3 inh, PME-1 inh, Fam108B counter, PAD4 FP inh)
O=S(=O)(O)c1ccc(O)c2cc(Nc3ccccc3)ccc12	PRMT1 FP inh 43, TCR-CD3 inh 44, SIAE primary 55 (no result: PME-1 inh, Fam108B counter, PAD4 FP inh)
CC(=O)Oc1cccc(N2C(=O)C3C(C2=O)C2C=CC3C23CC3)c1 (stereo not given)	none
NNC(=O)C1C(O)CCC2CN3CCc4c([nH]c5ccccc45)C3CC21 (stereo not given)	PRMT1 FP inh 22 (no result: PME-1 inh, Fam108B counter, PAD4 FP inh)
CCOC(=O)CCc1c(C)nc(SCCCn2c(=O)[nH]c3ccccc32)c(C#N)c1C	PME-1 inh 26
CCOC(=O)[C@]12CCCC=C1N(CCCOC)C(=O)[C@@H]2CC(=O)NCc1ccc(C)o1	none (no result: TCR-CD3 inh, PME-1 inh, Fam108B counter, PAD4 FP inh)
COc1cc(C=O)ccc1OCc1ccc(Cl)nc1	none
CCOc1ccc(-n2ccnc(SCC(=O)NCc3cccc(OC)c3)c2=O)cc1	none
O=S(=O)(c1ccc(-c2csc(Nc3ccc(F)cc3)n2)cc1)N1CCCC1	none
CCOc1cc(Br)cc(/C=C2\SC(=Nc3ccccc3)NC2=O)c1O	PRMT1 FP inh 24
CC(=O)c1sc(N/N=C\c2ccc(Br)cc2)nc1C	PME-1 inh 27
Cc1ncc(C[n+]2csc(CCO)c2C)c(N)n1	none
O=C(NCCc1ccccc1)OCc1cn(-c2ccc(F)cc2)nn1	none (no result: TCR-CD3 inh, PME-1 inh, Fam108B counter, PAD4 FP inh)
CCCOC(=O)c1c(N)sc2c1CCC2	none
